The test system of experiment [1] is Plasmodium falciparum. Put plainly: GSK_TCMDC: Inhibition of Plasmodium falciparum 3D7 in whole red blood cells, using parasite LDH activity as an index of growth. Test compounds present at 2uM. The class given is functional.
Experiment [2] relates to Plasmodium falciparum. In words: GSK_TCMDC: Inhibition of Plasmodium falciparum Dd2 in whole red blood cells, using parasite LDH activity as an index of growth. Test compounds present at 2uM. The class given is functional.

As usually defined, the Inhibition is the drop in the measured response relative to a control, in per cent. A low value points to little suppression.

Several values for one entry are separate records, joined by “and”; a condition that tells them apart may be missing. Equal entries are not always repeated.

Take `Cc1[nH]c(C)c(-c2ccc(Oc3ccccc3)cc2)c(=O)c1Br`: the Inhibition is recorded as 96% with Plasmodium falciparum [1] and 97% in the experiment on Plasmodium falciparum [2].
On the same counts, the results for `CCS(=O)(=O)O.N=C(N)NC(=O)Nc1ccc(Cl)c([N+](=O)[O-])c1` are 97% and 9%.
On the same counts, the results for `COCCOCCOCCn1ccc2c3c(N)nc(N)nc3ccc21` are 97% and 0%.
For `Cc1nc(C)c(-c2ccc(Cl)cc2)c(O)c1I`, the Inhibition amounted to 93% in the experiment with Plasmodium falciparum [1] and 96% with Plasmodium falciparum [2].
For `CCc1ccc(Cc2cnc3nc(N)nc(N)c3c2C)cc1` the same measures were 97% and 0%.
For `Cc1nc(N)nc(N)c1-c1ccc(Br)c(Br)c1` the same measures were 94% and 1%.
For the compound `CC(C)c1ccc(Cn2cc(-c3ccncc3)c3cc(OCc4ccccc4)ccc32)cc1.Cl`, the figures for the Inhibition with Plasmodium falciparum [1] and in the experiment with Plasmodium falciparum [2] were 99% and 88%, respectively.
With `CC(=NNc1nc2ccccc2s1)c1ccccn1.Cl`, the Inhibition in the experiment on Plasmodium falciparum [1] stood at 88%; in the experiment with Plasmodium falciparum [2] it was 47%.
Take `Cl.Oc1ccc2c(CNC3CCCCC3)c(O)ccc2c1CNC1CCCCC1`: the Inhibition in the experiment with Plasmodium falciparum [1] and with Plasmodium falciparum [2] was 100% each time.
Turning to `Cc1cc2c3c(N)nc(N)nc3ccc2n1C`, the Inhibition in the experiment with Plasmodium falciparum [1] is reported as 95%; in the experiment with Plasmodium falciparum [2], 0%.
On the same counts, the results for `CC(=NNC(S)=NCCc1ccccn1)c1ccccn1` are 100% and 95%.
On to `Cl.O[C@@H](c1cc(C(F)(F)F)nc2c(C(F)(F)F)cccc12)[C@H]1CCCCN1`, for which the Inhibition in the experiment with Plasmodium falciparum [1] is 96% and 99%; with Plasmodium falciparum [2] it was 99%.
`CCCCCCCc1c(C)[nH]c2ccc(F)cc2c1=O`: the values for the Inhibition in the experiment on Plasmodium falciparum [1] and in the experiment on Plasmodium falciparum [2] were 98% and 96%, respectively.
On the same counts, the results for `C=CCn1ccc2c3c(N)nc(N)nc3ccc21` are 89% and 91%.
As for `COc1ccc2c(c1CCNCCCCNCCc1c(OC)ccc3c1CCCC3)CCCC2.CS(=O)(=O)O`, the figures for the Inhibition with Plasmodium falciparum [1] and with Plasmodium falciparum [2] were 100% and 25%, respectively.
Regarding `Nc1nc(N)c2cc(Cc3ccc([N+](=O)[O-])cc3)cnc2n1.O=S(=O)(O)O`, the Inhibition is on record as 91% with Plasmodium falciparum [1] and 0% in the experiment on Plasmodium falciparum [2].
Take `CC(C)C(=O)Nc1c(F)cc(F)cc1CCc1ccc(O)cc1`: the Inhibition was 90% in the experiment with Plasmodium falciparum [1] and 91% in the experiment with Plasmodium falciparum [2].
On the same counts, the results for `O=C(NCCCCN1CCN(c2nsc3ccccc23)CC1)c1ccccc1C(=O)NCCCCN1CCN(c2nsc3ccccc23)CC1` are 100% and 22%.
On the same counts, the results for `Cl.N=C(N)c1ccc2[nH]c(-c3cc4cc(C(=N)N)ccc4o3)cc2c1` are 94% and 87%.
Turning to `CCN(CC)c1ccc2nc(N)nc(N)c2c1.Cl`, the Inhibition is reported as 93% with Plasmodium falciparum [1] and 0% with Plasmodium falciparum [2].
On the same counts, the results for `CCNCCCC(C)Nc1ccnc2cc(Cl)ccc12.O=C(O)C(=O)O` (centres undefined) are 100% and 0%.
Take `Cc1cc(O)c(-c2ccc(S(=O)(=O)c3ccc(Cl)cc3)cc2)c(C)n1`: the Inhibition is 92% with Plasmodium falciparum [1] and 80% with Plasmodium falciparum [2].
`Nc1nc(N)c2c(Oc3ccc(Cl)c(Cl)c3)cccc2n1`: the Inhibition in the experiment with Plasmodium falciparum [1] is listed as 95%; in the experiment on Plasmodium falciparum [2] it was 22%.
On the same counts, the results for `CCCc1cc(OC)c(CC2c3cc(O)c(Cl)cc3C(c3ccccc3)CN2C)cc1OC.Cl` (centres undefined) are 100% and 100%.
For `CCCCSc1ccc(CNCCCCCCNCc2ccc(SCCCC)c3ccccc23)c2ccccc12.CS(=O)(=O)O` the same measures were 94% and 48%.
Regarding `CCCCN(CCCC)Cc1cc(N(C)c2ccc([N+](=O)[O-])cn2)ccc1O.O=C(O)C(=O)O`, the Inhibition in the experiment with Plasmodium falciparum [1] and in the experiment on Plasmodium falciparum [2] was 98% each time.
With `CCN(CC)CCCN(CCCN(CC)CC)c1cc(C)nc(Nc2ccc(Br)cc2)n1.Cl`, the figures for the Inhibition in the experiment on Plasmodium falciparum [1] and in the experiment on Plasmodium falciparum [2] were 100% and 40%, respectively.
On to `CCCCNCc1cc(Cl)c2ccccc2c1O.Cl`, for which the Inhibition with Plasmodium falciparum [1] and in the experiment on Plasmodium falciparum [2] was 100% throughout.
With `N=C(N)NC(=O)Nc1cc(F)c(Cl)c(Cl)c1`, the Inhibition with Plasmodium falciparum [1] and in the experiment on Plasmodium falciparum [2] was 100% each time.
Take `CCCN(c1ccc(O)c(CN2CCCCC2)c1)c1ccc([N+](=O)[O-])cn1.O=C(O)C(=O)O`: the Inhibition with Plasmodium falciparum [1] came out at 99%; in the experiment on Plasmodium falciparum [2], 96%.
`O=C(Nc1cccc(-c2cccc(-c3nc4ccccc4[nH]3)c2)c1)NC1CC1c1ccccc1` (centres undefined): the Inhibition with Plasmodium falciparum [1] was 90% and 87%; in the experiment with Plasmodium falciparum [2] it was 22% and 27%.
Take `CC(CO)(CO)NCc1cc2ccc3ccsc3c2c2ccccc12.CS(=O)(=O)O`: the Inhibition in the experiment on Plasmodium falciparum [1] worked out at 96%; in the experiment with Plasmodium falciparum [2], 98%.
On the same counts, the results for `Cc1ccccc1OCCCc1c(C)nc(N)nc1N` are 97% and 1%.
On the same counts, the results for `CC(C)Cn1ccc2c3c(N)nc(N)nc3ccc21` are 96% and 96%.
On the same counts, the results for `Cc1cc(=O)c(-c2ccc(Oc3ccc(OC(F)(F)F)cc3)cc2)c(C)[nH]1` are 93% and 61%.
As to `CC(=NNC(S)=NCc1ccco1)c1ccccn1`, the Inhibition stood at 99% with Plasmodium falciparum [1] and 100% with Plasmodium falciparum [2].
On the same counts, the results for `Cc1cc(O)c(-c2ccc(OCc3ccc(Cl)cc3)cc2)c(C)n1` are 93% and 76%.

Source of the values: ChEMBL document CHEMBL1157539, “Thousands of chemical starting points for antimalarial lead identification” (Nature, 2010).
